From PubChem BioAssay
aDG glyco up – alpha-DG glycosylation activation; Pro5-aDG cells, alpha-DG glycosylation AlphaScreen (IIH6); 0% Pro5, 100% B10-LARGE cell signal; activation, % at 10 µM; 0.22% of 360,000 active; AID 624168;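 active means activation of at least 8% versus controls, or a plate z-score of at least 8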;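 further: Pro5 are CHO cells carrying HIG-tagged alpha-DG that lacks glycosylation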
CRFBP-R2 agonist – CRF-BP/CRF-R2 complex agonism; HEK293 CRF-R2/CRF-BP, calcium dye fluorescence (FLIPR); percent of saturating CRF peptide response; activation, % at 13.2 µM; 0.46% of 350,000 active;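 active means activation of at least 50%, plus an integration ratio under a set limit after plate pattern correction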
Cardio protect – protects H9c2 cardiomyocytes from peroxide injury | H2O2 injury protection, ATPLite, 2 h | 0.63% of 360,000 active | protection from H2O2 cell death, % at 20 µM;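 active means compounds giving at least 50% protection of heart cells from peroxide-induced death in the single-dose screen, raw or plate-pattern-corrected value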
CRFBP-R2 block – antagonists of CRF-binding protein/CRF-R2 receptor complex | 0.59% of 350,000 active | inhibition, % at 11.8 µM | HEK293 CRF-R2/CRF-BP, CRF-induced calcium fluorescence;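 active means inhibition of the ligand-induced calcium signal above about 50% at the single tested concentration, limit read from the data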
PfG6PD inh – PfG6PD (Plasmodium falciparum) enzyme inhibition. PfGluPho enzyme, NADPH resazurin-diaphorase fluorescence. inhibition, % at 20 µM. 0.78% of 350,000 active. AID 504690;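 active means inhibition reaching at least a set limit at 20 µM in the primary screen, cut at about 59% in these data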
FAS-TE inh – inhibitors of human fatty acid synthase thioesterase domain; P49327; recombinant FAS-TE, OMFH fluorogenic substrate, fluorescence endpoint; inhibition, % at 15 µM; 0.67% of 360,000 active; AID 602261;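 active means compounds whose normalised, plate-corrected inhibition of enzyme fluorescence in the single-dose primary screen is 50% or more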
PfGluPho conf – PfG6PD inhibition, single-dose confirmed; shares compounds with PfG6PD inh; recombinant PfGluPho, NADPH-diaphorase-resazurin fluorescence; inhibition, % at 20 µM; 34% of 2,400 active; AID 504753;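 active means inhibition of at least 50% at 20 µM in any single replicate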
Diaphorase 10uM – diaphorase inhibition or oxidation at 10 uM NADPH. shares compounds with PfG6PD inh. AID 504862. diaphorase-coupled resazurin reduction, fluorescence, NADPH 10 uM. inhibition, % at 20 µM. 39% of 820 active;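 active means average inhibition reaching 50% or more with the compound at 20 µM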;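 further: resorufin red fluorescence formed as diaphorase reduces resazurin using NADPH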
Diaphorase 30uM – counter-screen for P. falciparum G6PD inhibitors: diaphorase inhibitors, oxidizers; 29% of 820 active; AID 504863; Diaphorase/resazurin coupled assay, resorufin fluorescence, 30 uM NADPH; shares compounds with PfG6PD inh; inhibition, % at 20 µM;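 active means inhibition averaging 50% or more, tested at 20 µM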
Hits are given with their value; . = inactive; / = no result shown. Rows were chosen to be rich in hits. Some 3.2% of all compounds tested hit in one or more screens of this group.

SMILES | aDG glyco up | CRFBP-R2 agonist | Cardio protect | CRFBP-R2 block | PfG6PD inh | FAS-TE inh | PfGluPho conf | others
O=C(Nc1ccc2ccccc2c1)C(c1ccc(C(F)(F)F)cc1)n1c(=O)c(-c2cc3ccccc3[nH]2)nc2ccccc21 (stereo unspecified) | . | / | / | / | / | / | /
COc1ccc(CCNC(=O)C(=O)NCC2OCCN2S(=O)(=O)c2cccs2)cc1 (stereo unspecified) | . | . | . | . | . | . | /
Cc1ccc(C)c2c1cc(C)c1nnc(SCC(=O)c3cccs3)n12 | . | . | . | . | 60.5 | . | .
Cc1ccc(C)c(CN2C(=O)COc3ccc(C(=O)c4ccccc4C(=O)O)cc32)c1 | . | . | . | . | 61 | . | .
O=C(Nc1nnc([C@H]2C[C@H](O)[C@@H](CO)O2)s1)c1ccccc1F | . | / | . | / | / | . | /
COc1cc(C(=O)Nc2ccc(Cl)c(C(F)(F)F)c2)cc(OC)c1OC | . | . | . | . | . | . | /
Cc1ccc(/C=C/C(=O)Nc2ccc(S(N)(=O)=O)cc2)o1 | . | . | . | . | . | . | /
O=C(CNC(=O)COc1ccccc1)NCc1ccccc1F | . | . | . | . | . | . | /
CC(c1ccccc1F)n1cc(C(=O)NCCCc2nc3ccccc3[nH]2)nn1 (stereo unspecified) | . | . | . | . | . | . | /
COc1cc2oc(=O)cc(CN(Cc3ccccc3)Cc3ccccc3)c2cc1Cl | . | / | . | / | / | . | /
Nc1nonc1-n1nnc(C(=O)N/N=C/c2cccnc2)c1-c1ccccc1 | . | . | . | . | . | . | /
COc1ccc(C(C#N)=C2C=CC(=NO)C=C2)cc1 | . | . | . | . | 61.0 | . | .
CC(=O)Nc1ccc(Nc2ncnc3c2cnn3-c2ccccc2)cc1 | . | . | . | . | . | . | /
CC[C@@]12C(=O)N(c3cccc(Br)c3)C(=O)N1[C@H](c1ccc(Br)cc1)[C@@H]1C(=O)N(C(C)(C)C)C(=O)[C@@H]12 | . | . | . | . | . | 58 | /
CC(=O)Nc1c(C(=O)Nc2ccc3c(c2)OCO3)oc2ccccc12 | . | . | . | . | . | . | /
CCOc1ccc(-n2c(N)c(C(=O)N3CCN(C)CC3)sc2=S)cc1 | . | . | . | . | . | . | /
Nc1nc(SCC(=O)Nc2ccccc2Sc2ccc(Cl)cc2)n[nH]1 | . | . | . | . | 110 | . | 77 | Diaphorase 10uM=73;Diaphorase 30uM=54
NC(=O)C1CCN(CC(=O)Nc2ccccc2Sc2ccc(Cl)cc2)CC1 | . | . | . | . | 65 | . | .
Cn1c(=O)n(Cc2ccccc2Cl)c(=O)c2c1[nH]c(=S)n2C | . | . | . | . | 60.5 | . | .
Cc1cccc(/N=C/c2c(O)[nH]c3ccccc23)n1 | . | . | . | . | 65 | . | .
CC(=O)c1c(C)[nH]c(C(=O)OCC(=O)N(CC(C)C)C2CCS(=O)(=O)C2)c1C (stereo unspecified) | . | . | . | . | . | . | /
O=C(NNC(=O)c1ccccc1OCc1ccc(F)cc1)c1ccccc1O | . | . | . | . | 120.4 | . | 69.5 | Diaphorase 10uM=67.3;Diaphorase 30uM=50.2
Oc1cccc(/C=N/Nc2cc(N3CCOCC3)nc(N3CCOCC3)n2)c1 | . | . | . | . | . | . | /
O=c1c2ccccc2sn1-c1cc(S(=O)(=O)N2CCOCC2)ccc1N1CCCC1 | . | . | . | . | 112 | . | 107 | Diaphorase 10uM=.;Diaphorase 30uM=.
CC(C(=O)Nc1cc([N+](=O)[O-])ccc1Cl)N1CCN(c2ccc(O)cc2)CC1 (stereo unspecified) | . | . | . | . | 59.5 | . | .
SMILES | aDG glyco up | CRFBP-R2 agonist | Cardio protect | CRFBP-R2 block | PfG6PD inh | FAS-TE inh | PfGluPho conf | others
Cc1ccc(NC(=O)CN2C(=O)S/C(=C/c3ccc(O)c([N+](=O)[O-])c3)C2=O)cc1C | . | . | . | . | . | . | /
Cc1ccc(S(=O)(=O)NCC(=O)N(CCc2ccccc2)CC(=O)NCc2ccco2)cc1 | . | . | . | . | . | . | /
CC(=O)c1ccc(NC(=S)Nc2cccc3cnccc23)cc1 | . | . | . | . | 63.5 | . | .
Cc1ccc(Cc2c(-c3ccc(F)cc3)nc3cc(C)ccn23)cc1 | . | . | . | . | 71.3 | . | .
Cc1cc(C=C2C(=O)c3ccccc3C2=O)c(C)n1-c1ccc(C(=O)O)cc1 | . | . | . | . | 100.2 | . | 73.0 | Diaphorase 10uM=53.8;Diaphorase 30uM=61.0
Cc1ccc(-c2cc(-c3ccccc3)c(C#N)c(N)n2)o1 | . | . | . | . | 82.6 | . | .
